Compound activity deposited in PubChem by National Center for Advancing Translational Sciences (NCATS).
SW480 rereplic – A quantitative high throughput screen for small molecules that induce DNA re-replication in SW480 colon adenocarcinoma cells | actives 1.8% (n = 340,000) | AID 624297, 2012 | SW480 DNA re-replication, Hoechst DNA content imaging, 48 h | Potency, µM (series often up to 46.1 µM), without a hit: top-dose re-replication activation, hits mostly activators; further: potency means the concentration at half of the fitted maximal effect; % of control where 0% means no effect; nearly all actives have a fitted effect of over 55% in size
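Compounds, transferred as 23 nL by pin tool, were incubated with cells for 48 hr; DNA content per nucleus was then quantified by Hoechst staining and fluorescence plate imaging.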
KB-V1 MDR tox – qHTS assay for MDR1-selective chemotherapeutics: Primary screen using the drug-selected MDR subline cells KB-V1 | Potency, µM (doses to about 46.1 µM), usual class: cytotoxic | actives 3.4% (n = 400,000) | AID 1347076, 2019 | KB-V1 MDR cells viability, CellTiter-Glo, 72 h; further: potency means the concentration at half of the fitted maximal effect; on the % scale 0 is the no-effect control and ±100 the full control effect; nearly all actives have a fitted effect of over 60% in size
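KB-V1 MDR subline cells in DMEM (phenol-red free, 10% FBS) exposed to compounds in qHTS concentration series for 72 h at 37 degrees C. Viability read by CellTiter-Glo luminescence; concentration-effect curves fitted after normalization and correction.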
DRD3 antagonist – qHTS of D3 Dopamine Receptor Antagonist: qHTS; D(3) dopamine receptor (Homo sapiens), P35462; D3R cells, DiscoveRx beta-arrestin luminescence, antagonist mode; hits give low values; max response, negative = inhibition, %; actives 2.5% (n = 360,000); in the data active means max response below about -50%; inconclusive means no clear call, values can overlap the other calls; further: on the % scale 0 is the no-effect control and ±100 the full control effect
Target sequence (P35462 whole entry, looked up): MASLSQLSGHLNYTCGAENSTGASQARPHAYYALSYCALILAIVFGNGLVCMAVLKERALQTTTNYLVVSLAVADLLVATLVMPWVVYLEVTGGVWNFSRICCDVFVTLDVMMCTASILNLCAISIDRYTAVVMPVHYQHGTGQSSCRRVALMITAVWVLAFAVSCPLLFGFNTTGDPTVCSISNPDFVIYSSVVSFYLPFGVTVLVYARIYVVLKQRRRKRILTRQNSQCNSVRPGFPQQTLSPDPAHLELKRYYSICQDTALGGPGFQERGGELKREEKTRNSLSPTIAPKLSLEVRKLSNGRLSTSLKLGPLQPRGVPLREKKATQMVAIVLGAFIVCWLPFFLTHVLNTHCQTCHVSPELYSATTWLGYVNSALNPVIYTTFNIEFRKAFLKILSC
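Cells plated overnight at 1500 cells/well, then exposed to library compounds with dopamine controls for 90 minutes at 37 degrees C. DiscoveRx reagent added for 30–60 minutes at room temperature; luminescence read, quantitative HTS format.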
KB-3-1 cytotox – qHTS assay for MDR1-selective chemotherapeutics: Primary screen using the parental adenocarcinoma cell KB-3-1; KB-3-1 viability, CellTiter-Glo ATP luminescence, 72 h; Potency, µM (titrated, usually from 46.1 µM), hits mostly cytotoxic; actives 1.4% (n = 400,000); further: potency means the concentration at half of the fitted maximal effect; on the % scale 0 is the no-effect control and ±100 the full control effect; nearly all actives have a fitted effect of over 60% in size
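Cytotoxicity in the drug-sensitive parental line KB-3-1 was scored as loss of CellTiter-Glo luminescence following 72 h incubation with compound. Values come from curve fitting of normalized concentration-response data.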
MCF10A rerep – A quantitative high throughput screen for small molecules that induce DNA re-replication in MCF 10a normal breast cells; MCF 10A DNA re-replication, Hoechst nuclear intensity, 48 h; Potency, µM (titrated, usually from 46.1 µM), for inactives: top-dose activity, positive = re-replication, actives largely listed as activators; actives 2.9% (n = 350,000); AID 624296, 2012; further: potency means the concentration at half of the fitted maximal effect; % of control where 0% means no effect; nearly all actives have a fitted effect of over 50% in size
DRD3 agonist – qHTS of D3 Dopamine Receptor Agonist: qHTS | D(3) dopamine receptor (Homo sapiens), P35462 | D3R DiscoveRx beta-arrestin cells, luminescence, 90 min | max activation, % | actives 0.58% (n = 410,000); in the data active means max activation above about 30%; further: 0% is about no effect
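Agonist mode: compounds and dopamine controls were applied to plated cells for 90 min at 37 degrees C after an overnight attachment at 1500 cells/well. Luminescent read-out followed 30 - 60 minutes at room temperature with DiscoveRx detection reagent.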
* hit, by the source's call; i = inactive; ? = inconclusive; nt = not tested or not shown; ! = not confirmed by another sample; [ ] = remark or other dose. Shown are actives, neighbours in structure and some others; about 8.9% of the full set was active somewhere. Unless noted, the call rests on the fitted dose curve; in most records, active means well fitted curve in the direction sought with a large enough effect; inconclusive means small, poorly fitted or top-dose-only effect, or another doubt; inactive means no such curve, though single readings can be large; an effect the other way counts as inactive or inconclusive.

SMILES | SW480 rereplic | KB-V1 MDR tox | DRD3 antagonist | KB-3-1 cytotox | MCF10A rerep | DRD3 agonist
C=CCC1(C(C)CCC)C(=O)N=C(S)NC1=O (configuration not stated) | -1% | nt | nt | nt | -1% | -15
O=C1CC(c2ccccc2Br)c2c(c3ccccc3oc2=O)O1 (configuration not stated) | nt | i | nt | i | nt | 1
COC(=O)C1=C(c2cccc(OCc3ccccc3)c2)C[C@@H]2CC[C@H]1N2C(=O)NCc1ccc(OC)cc1 | -6% | ? | -68* | i | ? | -19
Cc1nc2ccc(Nc3nc4cc(S(=O)(=O)N5CCOCC5)ccc4o3)cc2s1 | 18µM* | i | 16 | i | ? | 4
c1ccc(CN2CCN(Cc3ccc4ccccc4c3)CC2)cc1 | -4% | i | -69* | i | 2% | -15
c1cc2n(c1)-c1c(ccc3c1OCO3)CNC2c1ccc2c(c1)OCO2 (configuration not stated) | 4% | 18µM* | ? | ? | -17% | -9
CCC(=NCCC(c1ccccc1)c1ccccc1)c1c(O)n(C)c(=O)n(C)c1=O | -3% | ? | 13 | ? | 8.2µM* | 3
Cn1c(=O)n(C)c2cc(CNCCc3ccc(F)cc3)ccc21 | nt | i | nt | i | nt | -20
Clc1cccc(Cl)c1Cn1nnc(N2CCCC2)n1 | -135% | i | -16 | i | 0% | -4
COC1C(O)C(C)OC(OC2C(Oc3cccc4c(O)c5c(=O)oc6ccc(C)c7c(=O)oc(c34)c5c67)OC(C)C(O)C2O)C1O (configuration not stated) | 21µM* | i | 2 | 15µM* | 8.2µM* | -13
CC1(O)CCC2C3CCC4=CC(=O)CCC4=C3C=CC21C (configuration not stated) | 4% | 9.2µM* | 4 | ? | ? | 15
COc1ccc(NC2Oc3cc4c(cc3C(c3cc(OC)c(OC)c(OC)c3)C2C)OCO4)cc1 (configuration not stated) | 1µM* | 5.8µM* | -8 | 1.6µM* | 0.58µM* | -11
Nc1ccc2nc3c(c(Cl)c2c1)CCCC3 | ? | ? | -3 | ? | 16µM* | 2
CNC(=O)Oc1cccc(-c2cn3cc(Cl)ccc3n2)c1 | -460% | i | 18 | i | 2% | 9
COc1ccccc1CN1CCCC(C(=O)c2ccccc2OC)C1 (configuration not stated) | 2% | i | -59* | i | 0% | -24
COc1cccc(C(=O)C2CCCN(Cc3ccccn3)C2)c1 (configuration not stated) | 1% | i | -22 | i | -2% | -9
CCC1(c2ccccc2)C(=O)NC(=O)NC1=O | ? | i | -116* | i | -4% | -7
Cc1ccc(C2=NC(C)(C)N3C2C3c2ccc([N+](=O)[O-])cc2)cc1 (configuration not stated) | 3% | 18µM* | 2 | ? | -1% | 0
CC1=CC2OC3CC4OC(=O)C=CC=CC(=O)OCCC(C)C(O)C(=O)OCC2(CC1)C4(C)C31CO1 (configuration not stated) | ? | 0.1µM* | 34 | 0.037µM* | 12% | 11
CCOC(=O)[C@]12Cc3c(cc(OC)c(OC)c3OC)[C@H]1N(C1CCCCC1)C(=O)c1ccccc12 | nt | ? | 0 | 3.3µM* | nt | 2
O=C(COC(=O)Cc1ccccc1)Nc1cc(S(=O)(=O)N2CCCCC2)ccc1Cl | -4% | i | -9 | i | 1% | 2
COC(=O)C1=C(c2cccc(OCc3ccccc3)c2)C[C@@H]2CC[C@H]1N2C(=O)NCCOc1ccccc1Cl | 22% | ? | -28 | ? | 2.1µM* | 6
COc1cc(Br)cc(CN2CCN(C)CC2)c1O | -7% | i | ? | i | 11% | -57
c1ccc2c(c1)OCC(C1=NCCN1)O2 (configuration not stated) | ? | i | ? | ? | 18µM*! | -44
CC(C)CCOP(=O)(c1ccc(N(C)C)cc1)C(O)c1ccc(C(C)C)cc1 (configuration not stated) | ? | ? | 30 | i | -13% | 2
SMILES | SW480 rereplic | KB-V1 MDR tox | DRD3 antagonist | KB-3-1 cytotox | MCF10A rerep | DRD3 agonist
CC1CC(C)(O)CC(C(O)CC2CC(=O)NC(=O)C2)C1=O (configuration not stated) | ? | 6.5µM* | -7 | 0.92µM* | ? | 1
COc1cccc(C(=O)N2CCC3(CC2)OCCO3)c1 | -14% | i | -12 | i | -1% | 1
Cc1ccc(S(=O)(=O)N2CCCCC2)cc1NC(=O)CSc1ncnc2ccccc12 | ? | 16µM* | 33 | i | ? | 3
C[C@]12CC[C@H]3[C@@H](CCC4=CC(=O)CC[C@@H]43)[C@@H]1CC[C@@H]2O | -29% | 2.3µM* | 4 | 10µM* | 2% | 12
O=C(CN1CCN(C(=O)COc2cccc(F)c2)CC1)Nc1ccc(Cl)c(C(F)(F)F)c1 | -15% | i | 7 | i | -3% | 2
CC(=NCCCO)c1c(O)[nH]c(=O)[nH]c1=O | -8% | ? | 4 | i | 2% | 15
Oc1c(Cl)cc(Cl)cc1CN1CCN(Cc2ccccc2)CC1 | -11% | i | -51* | i | ? | -39
O=C(COc1ccccc1F)N1CCN(Cc2cc(=O)n3nc(-c4ccccc4Cl)sc3n2)CC1 | nt | i | nt | i | nt | 3
COC(=O)[C@H]1[C@H]2C[C@@H]3c4[nH]c5cc(OC)ccc5c4CCN3C[C@H]2C[C@@H](OC(=O)/C=C/c2cc(OC)c(OC)c(OC)c2)[C@@H]1OC | 18µM* | i | 43 | i | 5.8µM* | 12
CCN(CC)CCN1C(=O)CN=C(c2ccccc2F)c2cc(Cl)ccc21 | 3% | nt | nt | nt | 14% | -9
O=C(CCN1CC=C(c2ccccc2)CC1)NCc1ccccc1 | nt | ? | -69* | ? | nt | 10
Nc1ccc(N)cc1 | 12% | nt | nt | nt | -10% | -7
O=c1[nH]c2ccccc2n1C1CCN(C(c2cc3ccccc3o2)c2nnnn2-c2ccc3c(c2)OCCO3)CC1 (configuration not stated) | nt | ? | 83 | ? | nt | 43*
COc1ccc(CCNC2CCCCCC2)cc1 | 3.3µM* | i | -15 | i | 16% | -10
CC[C@H](C)[C@@H](C(=O)N1CCCC1c1nccs1)N(C)C(=O)[C@H](CC(C)C)N(C)C(=O)[C@H](Cc1ccc(OC)cc1)N(C)C(=O)/C=C(\C)OC (some centres not stated) | 21µM* | i | 6 | i | ? | -9
CCCCCN1C(=O)c2cc(OC)ccc2[C@@]2(C(=O)OCC)Cc3cc(OC)ccc3[C@@H]12 | nt | 23µM* | -2 | 5.8µM* | nt | -5
CCN1CCC[C@@H](OC(=O)C(c2ccccc2)c2ccccc2)C1 | -9%[20.6 µM] | nt | nt | nt | -5%[20.6 µM] | nt
CC(C)(C)OC(=O)c1ncn2c1[C@@H]1CCCN1C(=O)c1c(Br)cccc1-2 | 1% | nt | nt | nt | 14% | 0
